# Results as given in the supplement of paper PMC7801607.
# Assays:
# CHO = assay: % viability of CHO cells (MTT); higher = less toxic; conditions: 48 h
# How it was run: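 Viability was given as a percentage of untreated cells and measured colorimetrically by the tetrazolium (MTT) assay. Before this, CHO cells at 10^6 cells/well in 200 µL attached overnight, then received fresh medium containing compound at 2 or 20 µM for 48 h.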
# HepG2-A16-CD81 = assay: % inhibition of HepG2 viability (CellTiter-Glo); higher = more toxic; conditions: 5 µM
# [1] = tested on: Plasmodium falciparum NF54 stage IV/V gametocytes; assay: % inhibition of gametocyte viability (PrestoBlue); higher = more inhibition; conditions: 48 h
# How it was run: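 Values are percent inhibition of gametocyte viability, normalised to vehicle and kill controls in a single run. Stage IV/V NF54 gametocytes (2% gametocytaemia, 5% haematocrit, 100 µL/well) were held with compound at 1 or 5 µM for 48 h at 37 °C, stationary and hypoxic. Viability was read as 612 nm fluorescence on 70 µL of supernatant after a 2 h incubation with 10 µL PrestoBlue.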
# [2] = tested on: Plasmodium falciparum NF54 asexual blood stage; assay: % inhibition of asexual blood stage proliferation (pLDH); higher = more inhibition; conditions: 72 h
# How it was run: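 Using 96-well plates, the screen was run twice on separate occasions with Plasmodium falciparum NF54 ring-stage cultures at 1% haematocrit and 2% parasitaemia. Each culture was exposed to compound at 2 or 20 µM for 72 h at 37 °C under a gas mix of 4% CO2, 3% O2 and 93% N2. After incubation, the parasite lactate dehydrogenase assay was read colorimetrically at 620 nm. From this readout, percent inhibition of asexual proliferation was derived against control wells.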
# [3] = tested on: Plasmodium falciparum NF54 stage IV/V gametocytes; assay: % inhibition of gametocyte viability (ATP bioluminescence); higher = more inhibition; conditions: 24 h
# How it was run: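 Viability of stage IV/V NF54 gametocytes is given as percent inhibition, normalised to control wells in a single run. Gametocytes enriched on density gradients were seeded at 30,000 per well in 96-well plates with compound at 1 or 5 µM and held at 37 °C for 24 h. ATP was then read with the Promega BacTiter Glo bioluminescence system.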
# [4] = tested on: Plasmodium falciparum NF54 stage IV/V gametocytes; assay: % inhibition of gametocyte viability (luciferase reporter); higher = more inhibition; conditions: 48 h
# How it was run: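 Percent inhibition came from luminescence and was normalised to controls in a single run. Gametocytes (stage IV/V, NF54-Pfs16-GFP-Luc line, 2% gametocytaemia, 2% haematocrit) were treated with compound at 1 or 5 µM and incubated for 48 h at 37 °C without agitation under hypoxia. Readings used 30 µL lysate with 30 µL Promega luciferin substrate on a GloMax-Multi+ reader, integrating for 10 s.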
# [5] = tested on: Plasmodium berghei ANKA liver stage in HepG2-A16-CD81; assay: % inhibition of liver stage parasite viability (luciferase); higher = more inhibition; conditions: 5 µM; 48 h
# Protocol: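 Single-concentration screen of the MMV Pandemic Response Box. P. falciparum NF54 asexual blood stages: pLDH assay, 72 h at 37 °C, 2 and 20 µM, n=2. Stage IV/V gametocytes (NF54): luciferase reporter (NF54-Pfs16-GFP-Luc, 48 h), ATP bioluminescence (24 h) and PrestoBlue (48 h) at 1 and 5 µM, n=1. P. berghei liver stage (luciferase in HepG2-A16-CD81, 48 h post infection) at 5 µM, n=4. All normalised to DMSO and kill controls as % inhibition.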
# 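Wherever % inhibition of HepG2 viability (CellTiter-Glo) is given: HepG2-A16-CD81 hepatoma cells plated as in the liver-stage assay but without sporozoites, with DMSO wells as negative and 25 µM puromycin as positive control.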
Structure (SMILES),% viability of CHO cells (CHO; 2 µM) [%],% viability of CHO cells (CHO; 20 µM) [%],% inhibition of HepG2 viability (HepG2-A16-CD81) [%],% inhibition of gametocyte viability ([1]; 1 µM) [%],% inhibition of gametocyte viability ([1]; 5 µM) [%],% inhibition of asexual blood stage proliferation ([2]; 2 µM) [%],% inhibition of asexual blood stage proliferation ([2]; 20 µM) [%],% inhibition of gametocyte viability ([3]; 1 µM) [%],% inhibition of gametocyte viability ([3]; 5 µM) [%],% inhibition of gametocyte viability ([4]; 1 µM) [%],% inhibition of gametocyte viability ([4]; 5 µM) [%],% inhibition of liver stage parasite viability [5] [%]
COc1cc2c(O)c3c(c(-c4ccc5c(c4)OCO5)c2cc1OC)C(=O)OC3,98,86.4,58.9,13,17.7,44.2,99.9,< 0,< 0,< 0,< 0,58.4
O=C(O)c1cc(-c2ccc(Br)cc2)nc2ccc(Cl)cc12,96.8,111,3.15,14.7,5.76,7.74,-6.63,< 0,< 0,< 0,< 0,–
CN1CCN(c2ccc3[nH]c(-c4ccc5[nH]c(-c6ccc(O)cc6)nc5c4)nc3c2)CC1,106,115,18.2,< 0,< 0,82.9,80.9,< 0,< 0,< 0,20.9,-6.69
CCCCCCCCC(CP(=O)(O)C(C)N)C(=O)O (stereo not given),97.4,137,-1.01,< 0,< 0,17.8,95.7,< 0,< 0,< 0,10.2,24.3
CC(C)(C)c1cc(C(=O)/C(C#N)=N/Nc2cccc(Cl)c2)no1,113,97.4,44.1,< 0,< 0,-1.08,24.2,< 0,< 0,< 0,< 0,51.5
OC[C@@H]1CC[C@H](n2cnc3c(O)ncnc32)O1,119,114,-1.26,1.35,4.95,47.1,26.7,< 0,< 0,0.0967,< 0,18.8
Fc1ccc2c(/C=C/c3nnn[nH]3)c[nH]c2c1,80.4,75,2,4.4,18.3,7.6,10.8,< 0,< 0,< 0,4.42,–
Nc1cc(N)c2nc(-c3ccccc3)c(Nc3ccc(F)cc3)nc2c1,97.5,88.4,12.8,< 0,< 0,91,92.4,< 0,19.7,< 0,< 0,43.9
NCC(=O)Nc1ccc(-n2nc(C(F)(F)F)cc2-c2ccc3c(ccc4ccccc43)c2)cc1,124,64.1,9.92,22.9,12.6,1.4,67.6,31,93.6,< 0,< 0,20.2
CCC(C)n1ncn(-c2ccc(N3CCN(c4ccc(OCC5COC(Cn6cncn6)(c6ccc(Cl)cc6Cl)O5)cc4)CC3)cc2)c1=O (stereo not given),119,119,26.2,2.77,1.55,10.1,83.4,3.02,< 0,< 0,< 0,–
CC(C)(C)c1ccc(C(=O)NC(=O)N2CCCc3ccccc32)cc1,94.6,101,-0.159,< 0,< 0,-6.14,-5.88,< 0,< 0,< 0,< 0,–
CCn1cc(C(=O)O)c(=O)c2cc(F)c(N3CCNC(C)C3)c(F)c21 (stereo not given),104,102,0.454,34.9,43.8,36.8,28.9,< 0,< 0,< 0,< 0,–
CCc1nc2ccc(Cl)cn2c1C(=O)NCc1ccc(N2CCC(c3ccc(OC(F)(F)F)cc3)CC2)cc1,91.1,113,7.13,22,< 0,31.7,102,< 0,< 0,4.46,< 0,–
CN(Cc1ccc(C(C)(C)C)cc1)Cc1cccc2ccccc12,92.4,110,2.12,7.34,8.91,-5.03,71.1,< 0,< 0,< 0,< 0,–
COC1CC2CCC(C)C(O)(O2)C(=O)C(=O)N2CCCCC2C(=O)OC(C(C)CC2CCC(OCCO)C(OC)C2)CC(=O)C(C)/C=C(\C)C(O)C(OC)C(=O)C(C)CC(C)/C=C/C=C/C=C/1C (stereo not given),92.8,106,1.51,< 0,4.18,26.6,90.3,2.16,37.2,15,4.08,–
COc1ccc(C(C)(C)C)cc1NC(=O)C(=O)c1ccc(OCCN2CCOCC2)c2ccccc12,97.6,130,1.14,12.9,26.4,29.2,23.5,< 0,< 0,6.49,< 0,–
O=c1cc(OCc2ccccc2)ccn1Cc1ccccc1,82.6,98.7,-3.88,14.1,6.4,6.62,51.5,< 0,< 0,< 0,< 0,–
CC[N+]1(C/C2=C/CCCCCC2)CCC(NC(=O)C2c3cc(Cl)ccc3Oc3ccc(Cl)cc32)CC1 (stereo not given),100,75.9,7.74,< 0,41.9,21.8,101,< 0,44,7.3,34,–
